Among the data in PubChem BioAssay (NCATS) are Potency values, retold here.

Molecules are shown by their SMILES. Inconclusive results are not listed. Where a call stands in place of a potency, no number is given. Calls of active or inactive are those of the source. Calls come from the whole dose curve; as a rule, active = well fitted cell-killing curve with a large enough effect; inconclusive = small, poorly fitted or top-dose-only effect, or effect the other way; inactive = no such curve, though single readings can be large or run the other way.
Potency is the fitted concentration of half-maximal effect.

A short description of the assay: Quantitative High-Throughput drug screen in 47 multiple myeloma cell lines against the NCATS MIPE library collection: KMS34_JCRB cell viability assay (AID 1918985). Note: nearly all actives have a fitted effect of over 40% in size. The following applies: KMS34 myeloma viability, CellTiter-Glo ATP luminescence, 48 h; series mostly up to 45.8 µM. The text has this: PI: Beverly A. Mock Ph.D.
Laboratory of Cancer Biology and Genetics,
Center for Cancer Research, National Cancer Institute,
National Institute of Health, Bethesda, Maryland
Drug resistance and disease progression are common in multiple myeloma (MM) patients, underscoring the need for new therapeutic combinations. […] We hypothesized that effective combinations would reduce MYC expression and enhance p16 activity. […] These preclinical data identify potentially useful drug combinations for evaluation in drug-resistant MM and reveal potential mechanisms of combined drug sensitivity.
Described herein is the primary MIPE qHTS used to cherrypick compounds. Validated compounds were then further tested for potential synergistic activiy.
[1] Peat TJ, Gaikwad SM, Dubois W, Gyabaah-Kessie N, Zhang S, Gorjifard S, Phyo Z, Andres M, Hughitt VK, Simpson RM, Miller MA, Girvin AT, Taylor A, Williams D, D'Antonio N, Zhang Y, Rajagopalan A, Flietner E, Wilson K, Zhang X, Shinn P, Klumpp-Thomas C, McKnight C, Itkin Z, Chen L, Kazandijian D, Zhang J, Michalowski AM, Simmons JK, Keats J, Thomas CJ, Mock BA. Drug combinations identified by high-throughput screening promote cell cycle transition and upregulate Smad pathways in myeloma. Cancer Lett. 2023 Aug 1;568:216284. doi: 10.1016/j.canlet.2023.216284. Epub 2023 Jun 24. PMID: 37356470; PMCID: PMC10408729.
SEQUENCE No. (e.g., 1, 2, 3, etc.); […] (e.g., Cells, Incubation, Reagent, etc.); VALUE and DESCRIPTION.
1; Cells; 5 uL; white, solid bottom 1536-well Greiner assay plate.
2; Compounds; 23 nL; Kalypsis pin tool (Wako USA) equipped with a 1536-well pin head to transfer to the assay plates.
3; Incubation; 48 hours; 37C incubation.
4; Reagent;5uL; CellTiter Glo (Promega).
5; Detector; 425V; Luminescence; Viewlux PerkinElmer.
NOTES (numbers refer to Sequence numbers above)
1. The cell-based screening methods employed in this study were like those previously published. Briefly, the corresponding myeloma cell lines were screened in 1,536-well plates with 500 cells, 5-uL per well for inhibition of cell viability (assessed by measuring ATP levels with CellTiterGlo).
2. NCATS MIPE 4.0 library of approved and investigational drugs were added using the Kalypsis pin tool. Wells treated with DMSO only for 100% viability and media only for 0% viability were used as controls.
3. The assay plates were covered and incubated for 48 hours in a 37C, 5% CO2 incubator with controlled humidity.
4. After 48 hours, CellTilter-GloTM luminescent substrate mix (Promega) reagent was added to the assay plate and plates we incubated for 5 min at room temperature.
5. Signal was measured as median relative luminescence units on a ViewLux (PerkinElmer) multiplate reader.
[1] Heske CM, Davis MI, Baumgart JT, Wilson K, Gormally MV, Chen L, Zhang X, Ceribelli M, Duveau DY, Guha R, Ferrer M, Arnaldez FI, Ji J, Tran HL, Zhang Y, Mendoza A, Helman LJ, Thomas CJ. Matrix Screen Identifies Synergistic Combination of PARP Inhibitors and Nicotinamide Phosphoribosyltransferase (NAMPT) Inhibitors in Ewing Sarcoma. Clin Cancer Res. 2017 Dec 1;23(23):7301-7311. doi: 10.1158/1078-0432.CCR-17-1121. Epub 2017 Sep 12. PMID: 28899971; PMCID: PMC6636827.
For `C#Cc1cccc(Nc2ncnc3cc(OCCOC)c(OCCOC)cc23)c1`, the Potency is 11.8 µM (active).
As for `CCCCCCCc1ccc(CCc2cccc(O)c2C(=O)O)cc1`, the Potency entry is “inactive”.
On to `COc1ccc(-c2c(-c3ccc(O)cc3O)n[nH]c2C)cc1`, for which the Potency result was “inactive”.
With `COc1ccc(-c2ccc3c(N4CCOC[C@H]4C)nc(N4CCOC[C@H]4C)nc3n2)cc1CO`, the Potency is 0.0209 µM (active).
Next, `Cc1c(CN2CCN(C(=O)C(C)C)CC2)sc2c(N3CCOCC3)nc(-c3cnc(N)nc3)nc12`: 0.0296 µM (active).
Regarding `CC(C)NCC(O)COc1ccc(COCCOC(C)C)cc1` (stereo not given), the Potency entry is “inactive”.
Next, `COc1nc(-c2ccc3c(c2)OCO3)n(-c2ccc(NC(=O)CSc3ccccc3)cc2)n1`: “inactive”; `CN(C)c1ccc(Nc2nc(N)n(C(=O)c3c(F)cccc3F)n2)cc1`: 2.35 µM (active).
In the case of `CCCS(=O)(=O)Nc1ccc(F)c(C(=O)c2c[nH]c3ncc(Cl)cc23)c1F`, the Potency entry was “inactive”.
As for `CN(C)c1ccc(C2Nc3ccc4ccccc4c3C3=C2C(=O)CC(C)(C)C3)cc1Br` (stereo not given), the Potency entry is “inactive”.
Regarding `COc1ccc(-c2ccc3c(N4CCOCC4)nc(N4C[C@@H](C)O[C@@H](C)C4)nc3n2)cc1CO`, the Potency is 0.469 µM (active).
Turning to `CC[C@@H](C)[C@H](NC(=O)[C@H](CC1CCCCC1)NC(=O)c1ccno1)C(=O)N1CCC2(CCc3ccccc32)CC1`, the Potency is 7.43 µM (active).
Turning to `COc1cc2nccc(Oc3ccc(NC(=O)NC4CC4)c(Cl)c3)c2cc1C(N)=O`, the Potency was 18.7 µM (active).
Next, `CCCc1nc2c(C)cc(-c3nc4ccccc4n3C)cc2n1Cc1ccc(-c2ccccc2C(=O)O)cc1`: “inactive”; `COc1ccc(COc2cc3oc(=O)c4cc(C(C)O)ccc4c3cc2OC)cc1` (stereo not given): 18.7 µM (active).
Take `COc1ccc2nc(S(=O)Cc3ncc(C)c(OC)c3C)[nH]c2c1` (stereo not given): the Potency result is “inactive”.
`Cc1n[nH]c(C)c1Cc1sc2c(c1C(=O)N1C[C@H](O)CO1)c(=O)n(C)c(=O)n2CC(C)C`: the Potency entry is “inactive”.
As for `O=C(O)COCCN1CCN(C(c2ccccc2)c2ccc(Cl)cc2)CC1` (stereo not given), the Potency result is “inactive”.
`CCN(c1ccccc1)c1cc(NC)[n+](C)c(C)n1`: the Potency was 26.4 µM (active).
In the case of `Cc1[nH]c(=O)c(C#N)cc1-c1ccncc1`, the Potency entry was “inactive”.
`CCC(=O)N[C@H]1CC[C@H](C(=O)N(C)c2ccc(-c3nc4ccccc4o3)cc2)C1`: the Potency entry was “inactive”.
With `C[C@]12CC[C@H](O)CC1=CC[C@@H]1[C@H]2CC[C@]2(C)C(c3cccnc3)=CC[C@H]12`, the Potency result is “inactive”.
As for `S=C(NCc1ccc2c(c1)OCO2)N1CCN(c2ncnc3c2oc2ccccc23)CC1`, the Potency result is “inactive”.
On to `N[C@@H]1CONC1=O`, for which the Potency entry is “inactive”.
Turning to `CO[C@@H]1[C@H](N(C)C(=O)c2ccccc2)C[C@H]2O[C@]1(C)n1c3ccccc3c3c4c(c5c6ccccc6n2c5c31)C(=O)NC4`, the Potency was 1.32 µM (active).
For the molecule `COc1ccc([C@@H]2CC(=O)c3c(O)cc(O[C@@H]4O[C@H](CO[C@@H]5O[C@@H](C)[C@H](O)[C@@H](O)[C@@H]5O)[C@@H](O)[C@H](O)[C@@H]4O)cc3O2)cc1O`, the Potency result was “inactive”.
On to `OC[C@H](Cc1ccccc1)Nc1nc(Oc2ccc3c(c2)CCC3)nc2c1ncn2Cc1ccc(-c2ccccc2)cc1`, for which the Potency is 18.7 µM (active).
In the case of `CCOC(=O)N1CCC(=C2c3ccc(Cl)cc3CCc3cccnc32)CC1`, the Potency was 26.4 µM (active).
On to `Clc1cccc(Cl)c1NC1=NCCN1`, for which the Potency result was “inactive”.
With `NC[C@H](O)c1ccc(O)c(O)c1`, the Potency entry is “inactive”.
Next, `NS(=O)(=O)c1cc2c(cc1Cl)NC=NS2(=O)=O`: “inactive”.
As to `COc1ccccc1-c1cccc(-c2c(O)c3cc(C#N)c(Cl)cc3[nH]c2=O)c1`, the Potency entry is “inactive”.
As to `CCCC(CCC)C(=O)O`, the Potency entry was “inactive”.
Consider `O=c1n(CCCN2CCN(c3cccc(Cl)c3)CC2)nc2ccccn12`, for which the Potency entry is “inactive”.
Take `Nc1cccc(S(=O)(=O)N2CCCN(S(=O)(=O)c3ccc4c(c3)OCCO4)CC2)c1`: the Potency entry is “inactive”.
Consider `Cc1ccnc(NS(=O)(=O)c2ccc(NC(=O)Nc3ccc(S(=O)(=O)Nc4nccc(C)n4)cc3)cc2)n1`, for which the Potency entry is “inactive”.
Next, `COc1ccc(-c2oc3cc(OC)ccc3c2C(=O)c2ccc(C#N)cc2)cc1`: “inactive”; `Cn1c(=O)c(F)c(Nc2ccc(I)cc2F)c2c(=O)n(C[C@@H](O)CO)cnc21`: “inactive”.
Next, `O=C(O)[C@@H](c1ccc(OCc2ccc3ccccc3n2)cc1)C1CCCC1`: “inactive”; `COc1ccc(CC2=NN3C([C@@H](CCc4ccccc4)[C@@H](C)O)=NC(C)C3C(=O)N2)cc1OC` (stereo not given in full): “inactive”.
